The supplement of paper PMC11417369
Over roughly 25,000 sequences, “ln(normalized median fluorescence intensity)” has its median near 9.3; the highest 2% begin near 10. Only a selection was taken, and the highest values are over-represented in it overall.

Tested on: PF3D7_0420300 AP2 domain 1 (GST-tagged)
Test: gcPBM binding intensity (ln(normalized median fluorescence intensity)); higher = stronger DNA binding
Summary of the method: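 DNA-binding domains from P. falciparum, fused to GST and produced in E. coli, were put on an Agilent 4 × 180k double-stranded probe array for 1 h in 1× PBS holding 1% milk, 0.2 mg/ml BSA, 0.5% salmon testes DNA and 0.03% Triton X-100. Probes were primer-extended, 36 bp long and drawn from intergenic genomic regions, with negative controls included. After Alexa488 anti-GST antibody detection and a 488 nm scan, binding intensity was set as the highest Masliner-normalised natural-log median intensity across replicate spots of either probe orientation.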

| Sequence | gcPBM binding intensity (ln) |
| --- | --- |
| AAAAAAAAAAGACACACACACACAAATACATACACA [CACACA_site6472] | 10.1 |
| GTATATATATATATATGTACTAATTAGTAGTTTACG [XGTACX_site6274] | 9.25 |
| CAATCATTTTATTGTTGTACAGTAATTATGAATTCA [XGTACX_site7508] | 9.03 |
| AATTAATAACAAAATAAACACACATATATAAATACA [CACACA_site8456] | 9.84 |
| TTTTTTTTTACTTGTTGTACTTTTTCAAGGTATTGT [XGTACX_site7778] | 9.42 |
| ATATAAAATATTACGTGTACACATAAATAAAAATAA [XGTACX_site3746] | 9.41 |
| GCAAATCTTATATGAAGTACATATCTTATAAATAAA [XGTACX_site6903] | 8.96 |
| ATATCGGGTGCATTAACACACATTTATTTGAATAAA [CACACA_site2350] | 9.24 |
| AAGGATCACCCACAAACACACATATATATATATATA [CACACA_site559] | 9.76 |
| AAAAAAAAAAAACACACACACACACCGATACATACA [CACACA_site8849] | 10.3 |
| AAAGAAGGGGGGGGAAAAAAAAATAAAAGAGGAAAA [XGTACX_negctrl_site92] | 9.59 |
| CCCCATATAATGAACACACACACTCCTCATAATTAA [CACACA_site628] | 10.2 |
| AATGTACACGCACCCACACACAAACAAATATAAATA [CACACA_site7319] | 9.81 |
| ATTAAATAAAAAAACACACACATATATACATATATA [CACACA_site3445] | 9.89 |
| ATAAAACAAAGACACACACACATACACAAAAAAAAA [CACACA_site7752] | 10.2 |
| AACATTTTAAATTATACACACATTTTGAATATATAT [CACACA_site3470] | 9.54 |
| TTGGCATACGGACACACACACACACCCAGACATATA [CACACA_site4492] | 10.2 |
| AAAAAAAAAATATACACACACACATACCCATAAATA [CACACA_site5981] | 9.99 |
| GGCATACACGAACACACACACACACGCACATATATA [CACACA_site6426] | 10.3 |
| CACAGACACGGACACACACACACACCCAGACACATA [CACACA_site4357] | 10.2 |
| CAAAATAATATATATACACACACACCGATATATATA [CACACA_site8082] | 10.2 |
| TGTAGCCTGGAGAAGAGTACATAGTATCTGGTAGCT [XGTACX_site4943] | 9.12 |
| AAATTAAAAAAAAATAAATAAAAAAAAAAAAAAAAT [CACACA_negctrl_site1611] | 9.35 |

| Sequence | gcPBM binding intensity (ln) |
| --- | --- |
| TTTTTTTTTTATTTTGCACACTTCTAATTTAGTTCT [CACACA_site5828] | 9.45 |
| CTTATTATTATATGGGTGCTCATATTTTTCTTTTTT [GTGCAC_site9723] | 9.4 |
| TTAATAAGAGAGCAATAGGTGGACTGTTTCTTTTAT [CACACA_negctrl_site1239] | 9.22 |
| GAAATACCGGAAAGCAAACACACATTTTAAAACCAT [CACACA_site3861] | 9.68 |
| TTTTGTTTTTGTAGAGTGCATAAAGAAGATATGTAT | 9.1 |
| AATAAATATATAAATACACACAAACATACATATATA [CACACA_site9340] | 9.96 |
| ACTGTGGGAATAACCACACACACACCCACATATATA [CACACA_site3542] | 10 |
| ATATAAAATAGACACGCACACAAAAAAAAAAAAAAA [CACACA_site3522] | 9.5 |
| TTAAGATAGCAAATATGTACACATTTGTAAAATAAA [XGTACX_site4837] | 9.25 |
| TTTATTTATTAATACACACACACACCCAGACAAAAT [CACACA_site4292] | 10.2 |
| TCCTACATATAAAAATGTACCCATTGTTTTTTTTTT [XGTACX_site7205] | 9.11 |
| AATACATACAGACACACACACACATATAAATAAATA [CACACA_site7642] | 10.2 |
| CACATACACATACAAACACACATTATATATATATAT [CACACA_site8460] | 9.62 |
| TATATAAAAATATACACACACAAATGTATATATATA [CACACA_site220] | 9.68 |
| TTTTTTTTTTGTTGTTGTACTCTTATATTTTTATAT [XGTACX_site6178] | 9.7 |
| AATATAAAAAATAATACACACACATGGCGACAAAAT [CACACA_site8765] | 10.2 |
| ATAAAAAGGAGACACACACACACACGCATATTTATA [CACACA_site6551] | 10.3 |
| ATATAAATATTAATTACACACAAAAAAAAAAAAAAA [CACACA_site6671] | 9.35 |
| AAAAAAAAAGATCACACACACATAAATATAAACAAA [CACACA_site5285] | 10.2 |
| TTTCTTAAAATGTTATGTACATATTTCGTTTCAAAG [XGTACX_site6102] | 9.01 |
| TACATAAATTAAAACACACACACACCCAAAAAAAAA [CACACA_site2261] | 10.1 |
| CTAGCAAATACATACACACACACACCGATACAGATA [CACACA_site5853] | 10.2 |
| ACAAAATAAAGACACACACACAAACACAAAAAAATA [CACACA_site7568] | 10.2 |

| Sequence | gcPBM binding intensity (ln) |
| --- | --- |
| CATACATACAGACACACACACATATATATATATATA [CACACA_site2920] | 9.91 |
| ATAATTAACAAATACACACACACACCCAGACAAAAA [CACACA_site4445] | 10.2 |
| ATATTAAAAATATATACACACATATATATAAATATA [CACACA_site2257] | 9.37 |
| TATGCACCCAGACACACACACACAACTAAAAAATAA [CACACA_site2567] | 9.96 |
| AATATATATAAATATTGTACAAAAATATATATATAT [XGTACX_site2910] | 9.26 |
| GTTACACCAACAAACACACACACACCGACACCCAAA [CACACA_site5361] | 10.1 |
| AAAAAAAAAAAAAAAACACACATACACCCAGACACA [CACACA_site5807] | 9.6 |
| AATAAAAAAAAAAAAAAAAAAAAAAAGACACTAAAA [CACACA_negctrl_site1075] | 9.33 |
| TGTTGTAAATTAAAGACATGCACGTGAGAAAATATA [TGCATGCA_site285] | 9.51 |
| AGAAAAGAGAAATGGGCACACACACCCATATTATAT [CACACA_site8433] | 9.66 |
| CAAATACACGGACACACACACACAAAAAAAAAAAAA [CACACA_site6385] | 10.1 |
| ATATATATATATTATGTGCGCATATACCATTTTAAT [GTGCAC_site9575] | 9.32 |
| ATCAGTCGGCAGGACAGTACACAGTAGCCAGAAAAT [XGTACX_site2550] | 9.49 |
| CTTACCAAAAAACACACACACACAAAATATATAAAT [CACACA_site1870] | 10.3 |
| ATTATTAAGTTTCACAAGAACATTGTTAACAATTTT [CACACA_negctrl_site1128] | 9 |
| AAAAAAAAAAAAAAATGTACATTATACACATTATAT [XGTACX_site6824] | 9.28 |
| ATATATGCATATATATGTACATATATATATATATAT [XGTACX_site7403] | 9.22 |
| TATTTTATTTTTTTATGTACACAAAAAAAAAAAAAA [XGTACX_site945] | 8.63 |
| AAAAAAAATATGAAAACACACATATATAAATAAATA [CACACA_site113] | 9.55 |
| CAAACACCCAAACACACACACACATACATACATACA [CACACA_site8044] | 10.2 |
| AGCTAATATATCTTATATTCATATAAAAAAATATAT [CACACA_negctrl_site1786] | 8.94 |
| AAAAAATCAAAACACACACACACACCCAAAAAAAAA [CACACA_site1444] | 10.1 |
| AAAAAAAAAAAACACACACACACACTAGTATATAAA [CACACA_site4783] | 10.2 |

| Sequence | gcPBM binding intensity (ln) |
| --- | --- |
| TATATATATATACCAACACACATACAGATATATATA [CACACA_site5060] | 9.7 |
| TAAATATATAAATACACACACATACACAAAAAAAAA [CACACA_site5890] | 10.1 |
| CAAAAGAAGGTAAACACACACACACGCATACAAAAA [CACACA_site7724] | 10.1 |
| TTAATATAAGCAAATACACACACACCGATATATATA [CACACA_site9269] | 10.2 |
| TTTATAACATTTAAGAGTACAAAAAAATAAATAAAT [XGTACX_site1264] | 9.37 |
| GTTATAGAAGCATTCACACACACACGGACATACACA [CACACA_site6801] | 10.1 |
| CGCACCCACAGACACACACACACATATATATATATA [CACACA_site2202] | 10.2 |
| TGTTGATTTATCCTGTGTACGGATATATATCTTTCA [XGTACX_site7826] | 9.27 |
| TTTATTAATTTATAGTGTACATATTAATAATATATT [XGTACX_site7949] | 9.09 |
| AAAAAAAAAAAAAATACACACAAATAATAAAAATAA [CACACA_site1431] | 9.85 |
| AAAAAAAAAAAAAACACACACACAAAATAAACAAAC [CACACA_site2720] | 10.3 |
| TATCTCATAGTATACACACACACACCCACCCATATA [CACACA_site1739] | 10.4 |
| ATTAAATACATTAACACACACACAAATATATACATA [CACACA_site2881] | 10.1 |
| AAAAAAAAAAAAAACACACATACACGCCCACCCATA [CACACA_site3391] | 10.2 |
| AAAAAAAAAAAAGAAACACACATATATATATATATA [CACACA_site140] | 9.23 |
| ATAATATAAACATACACACACACATATATATATATA [CACACA_site5591] | 10 |
| AAATAATATAAATACACACACACATATATAAATACA [CACACA_site4465] | 10.2 |
| TCTTCTTAACCAACTATGAAAAGGAAAAATATAACA [GTGCAC_negctrl_site565] | 9.06 |
| TTAAAAAAAAAACACACACACATACCCATATATATA [CACACA_site5768] | 9.97 |
| ATAATATGAAAACACACACACACACTAGAAAAAAAA [CACACA_site5153] | 10.3 |
| AAACCTACATAACATACACACGCATATATATAATTT [CACACA_site8923] | 9.69 |
| TATAAATATACACCCACACACATATATATATATATA [CACACA_site3745] | 9.66 |
